Data reported in PubChem BioAssay (NCI).
This is part of a sample that, as a whole, favours compounds with a hit. Of some 79,000 tested, about 15% had one in any assay. Calls of active or inactive are those of the source. No stated cut-off is given here; in the data, active means growth inhibition above about 70%; inactive means the rest.

Experiments:
[1] = NCI Yeast Anticancer Drug Screen. Data for the rad52 strain (AID 147);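 further: 0% = growth of vehicle-treated control cultures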; conditions: S. cerevisiae rad52 mutant growth inhibition, active compounds read high
Method in brief: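 Measured: yeast growth inhibition. System: strain with a defined DNA damage repair alteration. Reference: vehicle-treated control cultures.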

[2] = NCI Yeast Anticancer Drug Screen. Data for the wt1 strain (AID 149);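 further: 0% = growth of vehicle-treated wt1 cultures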; conditions: S. cerevisiae wt1 strain (SPY 50644) growth inhibition, active compounds read high
Method in brief: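 wt1 strain grown with compound or vehicle; inhibition taken from the growth difference.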

[3] = NCI Yeast Anticancer Drug Screen. Data for the rad50EPP+ strain (AID 151);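 further: 0% = growth of vehicle-treated control cultures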; conditions: S. cerevisiae rad50 mutant strain, active compounds read high
Method in brief: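 One strain with a rad50 alteration (rad50EPP+) was compound-treated, its growth then compared to that of vehicle controls.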

[4] = NCI Yeast Anticancer Drug Screen. Data for the mgt1 strain (AID 153); conditions: S. cerevisiae mgt1 mutant growth inhibition, active compounds read high
Method in brief: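 After exposure of the mgt1 yeast mutant to compound, growth was measured and reported as inhibition compared with vehicle controls.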

[5] = NCI Yeast Anticancer Drug Screen. Data for the rad50 strain (AID 155);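 further: 0% = growth of vehicle-only cultures of the same strain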; conditions: S. cerevisiae rad50 strain growth inhibition, active compounds read high
Method in brief: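 DNA repair mutant yeast, compound exposure, growth read-out; inhibition is taken relative to vehicle.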

[6] = NCI Yeast Anticancer Drug Screen. Data for the mec2-1 strain (AID 157); conditions: S. cerevisiae mec2-1 strain, active compounds read high
Method in brief: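 Test agents were screened against the mec2-1 yeast strain, with defined DNA repair or cell cycle alteration. Growth was scored as inhibition against vehicle-only controls.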

[7] = NCI Yeast Anticancer Drug Screen. Data for the rad14 strain (AID 159);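 further: 0% = growth of vehicle-treated control cultures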; conditions: S. cerevisiae rad14 strain growth inhibition, active compounds read high
Method in brief: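 DNA repair-defective yeast, compound-exposed; % growth inhibition derived by comparison with vehicle-treated controls.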

[8] = NCI Yeast Anticancer Drug Screen. Data for the sgs1 mgt1 strain (AID 161);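 further: 0% = growth of cultures given vehicle only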; conditions: S. cerevisiae sgs1 mgt1 strain, active compounds read high
Method in brief: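 Genetically altered yeast, compound exposure, growth inhibition relative to vehicle.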

[9] = NCI Yeast Anticancer Drug Screen. Data for the CLN2oe strain (AID 163);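 further: 0% = growth of vehicle-only control cultures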; conditions: S. cerevisiae CLN2oe strain, active compounds read high
Method in brief: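 Here, growth inhibition in a cell-cycle-altered yeast strain after compound exposure was quantified against vehicle control growth.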

[10] = NCI Yeast Anticancer Drug Screen. Data for the cln2 rad14 strain (AID 165);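 further: 0% = growth equal to vehicle treated cultures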; conditions: S. cerevisiae cln2 rad14 strain, active compounds read high
Method in brief: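 Growth of compound-exposed yeast (cln2 rad14 genotype) measured and expressed as inhibition relative to vehicle.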

[11] = NCI Yeast Anticancer Drug Screen. Data for the bub3 strain (AID 167); conditions: S. cerevisiae bub3 mutant strain, active compounds read high
Method in brief: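 In this screen, a yeast mutant lacking normal mitotic checkpoint function is challenged with compound. Relative growth versus vehicle gives the inhibition value.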

[12] = NCI Yeast Anticancer Drug Screen. Data for the wt2 strain (AID 169);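 further: 0% = growth of vehicle-treated yeast cultures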; conditions: S. cerevisiae wt2 strain growth inhibition, active compounds read high
Method in brief: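 Genetically defined yeast strains from a DNA-repair/cell-cycle panel were used. Compound-exposed yeast growth was measured, and the inhibition was calculated relative to vehicle treatment.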

[13] = NCI Yeast Anticancer Drug Screen. Data for the mlh1 strain (AID 171);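 further: 0% = growth of vehicle-treated control cultures of the same strain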; conditions: S. cerevisiae mlh1 strain growth inhibition, active compounds read high
Method in brief: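 Here the genetically defined yeast mutant is grown with each compound, and the extent to which its growth falls below that of vehicle-exposed cells is reported.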

[14] = NCI Yeast Anticancer Drug Screen. Data for the sgs1 strain (AID 173);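 further: 0% = growth of vehicle-only control cultures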; conditions: S. cerevisiae sgs1 mutant, active compounds read high
Method in brief: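 Relative growth inhibition, referenced to vehicle, was determined in a yeast strain with a defined alteration affecting DNA damage repair or cell cycle control after compound exposure.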

[15] = NCI Yeast Anticancer Drug Screen. Data for the mlh1 rad18 strain (AID 175); conditions: S. cerevisiae mlh1 rad18 strain growth inhibition, active compounds read high
Method in brief: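 In this whole-cell yeast screen, a strain with altered DNA damage repair is challenged with compound, and its growth is measured against matched vehicle-treated controls.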

[16] = NCI Yeast Anticancer Drug Screen. Data for the rad18 strain (AID 177); conditions: S. cerevisiae rad18 mutant growth inhibition, active compounds read high
Method in brief: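 Screen uses a yeast strain with a defined lesion in DNA damage repair; compound effect is read as loss of growth compared to untreated vehicle cultures.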

[17] = at 5.0 µM (retest, dose inferred, filed as 0.5)
[18] = at 50.0 µM (retest, dose inferred, filed as 5.0)

Measured: growth inhibition

COc1cc(O)c2c(c1O)C(=O)c1cc(C)ncc1C2=O
inactive: [1]; at 1.2 µM 9% | [1]; at 3.7 µM 16% | [1]; at 11.0 µM 29% | [1]; at 33.0 µM 51% | [2]; at 1.2 µM 6% | [2]; at 3.7 µM 24% | [2]; at 11.0 µM 36% | [2]; at 33.0 µM 39% | [2]; at 100.0 µM 48% | [3]; at 1.2 µM 8% | [3]; at 3.7 µM 20% | [3]; at 11.0 µM 19% | [3]; at 33.0 µM 48% | [3]; at 100.0 µM 52% | [4]; at 1.2 µM 5% | [4]; at 3.7 µM 4% | [4]; at 11.0 µM 15% | [4]; at 33.0 µM 39% | [4]; at 100.0 µM 60% | [5]; at 1.2 µM 8% | [5]; at 3.7 µM 13% | [5]; [17] 9% | [5]; at 11.0 µM 33% | [5]; at 33.0 µM 57% | [5]; [18] 48% | [5]; at 50.0 µM 65.7% | [6]; at 1.2 µM 10% | [6]; at 3.7 µM 10% | [6]; [17] 8% | [6]; at 11.0 µM 9% | [6]; at 33.0 µM 9% | [6]; [18] 44% | [6]; at 50.0 µM 23.2% | [6]; at 100.0 µM 23% | [7]; at 1.2 µM 31% | [7]; at 3.7 µM 47% | [8]; [17] 9% | [8]; at 50.0 µM 69.9% | [9]; at 1.2 µM 16% | [9]; at 3.7 µM 11% | [9]; at 11.0 µM 5% | [9]; at 33.0 µM 10% | [9]; at 100.0 µM 12% | [10]; [17] 1% | [10]; [18] 12% | [10]; at 50.0 µM 18.9% | [11]; at 1.2 µM 14% | [11]; at 3.7 µM 13% | [11]; [17] 5% | [11]; at 11.0 µM 26% | [11]; at 33.0 µM 51% | [11]; [18] 42% | [12]; at 1.2 µM 39% | [12]; at 3.7 µM 60% | [13]; at 1.2 µM 7% | [13]; at 3.7 µM 21% | [13]; at 11.0 µM 41% | [13]; at 33.0 µM 54% | [14]; at 1.2 µM 12% | [14]; at 3.7 µM 29% | [15]; [17] 17% | [15]; at 50.0 µM 64.8% | [16]; at 1.2 µM 4% | [16]; at 3.7 µM 21% | [16]; at 11.0 µM 28% | [16]; at 33.0 µM 40% | [16]; at 100.0 µM 60%
active: [1]; at 100.0 µM 72% | [5]; at 100.0 µM 86% | [7]; at 11.0 µM 70% | [7]; at 33.0 µM 91% | [7]; at 100.0 µM 94% | [8]; [18] 84% | [11]; at 50.0 µM 75.9% | [11]; at 100.0 µM 73% | [12]; at 11.0 µM 83% | [12]; at 33.0 µM 91% | [12]; at 100.0 µM 95% | [13]; at 100.0 µM 87% | [14]; at 11.0 µM 77% | [14]; at 33.0 µM 88% | [14]; at 100.0 µM 84% | [15]; [18] 83%

Cc1cc(NCCCCCCCCNc2cc(C)nc3cc(N)ccc23)c2ccc(N)cc2n1
inactive: [1]; at 1.2 µM -41% | [1]; at 3.7 µM -45% | [2]; at 1.2 µM -65% | [2]; at 3.7 µM -41% | [3]; at 1.2 µM -47% | [3]; at 3.7 µM -30% | [3]; at 11.0 µM 50% | [4]; at 1.2 µM -72% | [4]; at 3.7 µM -79% | [5]; at 1.2 µM -39% | [5]; at 3.7 µM -32% | [5]; [17] 15% | [6]; at 1.2 µM -70% | [6]; at 3.7 µM -55% | [6]; [17] 12% | [7]; at 1.2 µM -40% | [7]; at 3.7 µM -35% | [8]; [17] 8% | [9]; at 1.2 µM -18% | [9]; at 3.7 µM -20% | [9]; at 11.0 µM 39% | [10]; [17] 18% | [11]; at 1.2 µM -64% | [11]; at 3.7 µM -45% | [11]; [17] 39%
active: [1]; at 11.0 µM 75% | [1]; at 33.0 µM 98% | [1]; at 100.0 µM 95% | [2]; at 11.0 µM 92% | [2]; at 33.0 µM 98% | [2]; at 100.0 µM 96% | [3]; at 33.0 µM 95% | [3]; at 100.0 µM 95% | [4]; at 11.0 µM 80% | [4]; at 33.0 µM 98% | [4]; at 100.0 µM 95% | [5]; at 11.0 µM 92% | [5]; at 33.0 µM 97% | [5]; [18] 98% | [5]; at 50.0 µM 90.2% | [5]; at 100.0 µM 96% | [6]; at 11.0 µM 91% | [6]; at 33.0 µM 98% | [6]; [18] 98% | [6]; at 50.0 µM 91.4% | [6]; at 100.0 µM 96% | [7]; at 11.0 µM 87% | [7]; at 33.0 µM 97% | [7]; at 100.0 µM 96% | [8]; [18] 99% | [8]; at 50.0 µM 92.1% | [9]; at 33.0 µM 97% | [9]; at 100.0 µM 94% | [10]; [18] 98% | [10]; at 50.0 µM 88% | [11]; at 11.0 µM 90% | [11]; at 33.0 µM 97% | [11]; [18] 99% | [11]; at 50.0 µM 91.5% | [11]; at 100.0 µM 93%
